CF NFkB inh = inhibitors of PAF-induced NF-kB signaling, primary screen, cell-based, GFP fluorescence, uHTS. inhibition, % at 5 µM. 0.86% of 360,000 active. KKLEB NF-kB-GFP reporter, GFP fluorescence overnight. AID 588850, 2011;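 active = at least 50% inhibition at 5 µM, scaled per plate between neutral and stimulator controls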;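 also: PAF is a Pseudomonas aeruginosa culture filtrate used as stimulus; plate controls were PAF-stimulated DMSO wells for no effect and unstimulated DMSO wells for full effect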
TWEAK Fn14 block = inhibitors of TWEAK-Fn14 signaling, primary screen, luciferase reporter cells, uHTS | TWEAK-stimulated Fn14 reporter cells, luciferase luminescence, 8 h | inhibition, % at 10 µM | 2% of 360,000 active; in the data active = inhibition above about 50%
TROY NFkB inh = inhibitors of TROY-driven NF-kB signaling, primary screen, Q293 LMP1-TROYcd cells, NF-kB luciferase, uHTS | AID 1347056, 2019 | 0.98% of 360,000 active | Q293 LMP1-TROYcd NF-kB luciferase reporter, 4 h | inhibition, % at 10 µM;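 active = compounds whose plate-normalised and pattern-corrected inhibition of the luciferase reporter signal at the single screening dose is 50% or more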
KKLEB cytotox = cytotoxicity in KKLEB CF airway cells, primary screen, cytotoxicity control for CF NF-kB inhibitor project, cell-based, uHTS, fluorescence assay plates | KKLEB CF airway cells viability, ATPlite luminescence, overnight; active compounds read low; cells stimulated with P. aeruginosa culture filtrate | activity change (cytotoxicity), % at 5 µM | 0.36% of 360,000 active;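 active = corrected activity change at or below -50% at 5 µM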
HIF-2a inh = HIF-2a reporter inhibitors, primary screen, luminescence, 786-0 RCC cells | 786-0 RCC cells HIF-2a reporter, luciferase luminescence, overnight | 0.72% of 360,000 active | inhibition, % at 18.8 µM | AID 624352, 2012;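 active = inhibition of the luminescence signal of 40% or more relative to plate controls, in a single-dose primary screen at 18.75 µM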
Peg3 prom inh-1 = Peg3 promoter-driven luciferase inhibitors, primary screen, cell-based, HeLa, luciferase luminescence; HeLa PEG-Prom luciferase reporter, overnight; inhibition, % at 20 µM; 1.7% of 360,000 active;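 active = inhibition of at least 50% at 20 µM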
Peg3 prom inh-2 = Peg3 promoter reporter inhibitors, retest, confirmation, cell-based, HeLa, luciferase reporter, single concentration | shares compounds with Peg3 prom inh-1 | 84% of 1,300 active | HeLa PEG-Prom luciferase reporter, luminescence, overnight | inhibition, % at 20 µM;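 active = at 20 µM dose, 40% or more inhibition averaged across four replicates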
Active calls of the source: *. Hits are enriched below; roughly 3.9% of the tested compounds scored in any of these assays.

Screening COc1cccc(NC(=O)Nc2cccc(C(=O)O)c2)c1 returned CF NFkB inh 6, TWEAK Fn14 block 4, TROY NFkB inh -22, KKLEB cytotox 4, HIF-2a inh 81*, Peg3 prom inh-1 67* and Peg3 prom inh-2 55*.
Screening O=C(N/N=C/c1ccccc1OCc1ccccc1Cl)c1cccnc1 returned CF NFkB inh 6, TWEAK Fn14 block 9, TROY NFkB inh 11, KKLEB cytotox -2, HIF-2a inh -17 and Peg3 prom inh-1 -5.
`CN(C)S(=O)(=O)c1cccc(NC(=O)c2ccc(COc3ccccc3)cc2)c1` gave CF NFkB inh 4, TWEAK Fn14 block 90*, TROY NFkB inh 58*, KKLEB cytotox -24, HIF-2a inh -37 and Peg3 prom inh-1 14.
For COc1ccc(-c2ccc3[nH]c4c(c3c2)CCN2C[C@@H]([C@H](C)O)[C@@H](N(C)C(=O)Nc3cc(Cl)cc(Cl)c3)C[C@@H]42)cc1 the results were CF NFkB inh 1, TWEAK Fn14 block 38, TROY NFkB inh -7, KKLEB cytotox 1, HIF-2a inh 9, Peg3 prom inh-1 64* and Peg3 prom inh-2 61*.
`Cc1ccc(S(=O)(=O)N2CCCCC2)cc1C(=O)N(C)CC(=O)Nc1ccc(Cl)c(C(F)(F)F)c1` gave CF NFkB inh 4, TWEAK Fn14 block 22, TROY NFkB inh 32, KKLEB cytotox -23, HIF-2a inh 21, Peg3 prom inh-1 53* and Peg3 prom inh-2 56*.
`O=C(CN(C(=O)CCC(=O)Nc1nccs1)c1ccccc1F)NCCc1ccccc1` gave CF NFkB inh -7, TWEAK Fn14 block -1, TROY NFkB inh -6, KKLEB cytotox -2, HIF-2a inh 19 and Peg3 prom inh-1 -6.
Screening Cc1ccc(-c2cnn3c(N4CCOCC4)cc(C)nc23)cc1 returned CF NFkB inh -8, TWEAK Fn14 block 85*, TROY NFkB inh 73*, KKLEB cytotox -11, HIF-2a inh -30 and Peg3 prom inh-1 -32.
Screening C=CCn1c(=NC(=O)c2ccc(S(=O)(=O)N3CCc4ccccc4C3)cc2)sc2cc(S(N)(=O)=O)ccc21 returned CF NFkB inh 22, TWEAK Fn14 block 1, TROY NFkB inh 10, KKLEB cytotox -14, HIF-2a inh 27, Peg3 prom inh-1 72* and Peg3 prom inh-2 8.
Screening COc1ccccc1N1CCN(C(=O)C(Sc2ccccc2)c2ccccc2)CC1 (stereo unspecified) returned CF NFkB inh 2, TWEAK Fn14 block -12, TROY NFkB inh 9, KKLEB cytotox 14, HIF-2a inh 24, Peg3 prom inh-1 52* and Peg3 prom inh-2 41*.
`C#CCN(C[C@@H]1[C@@H](OC(=O)NCc2ccco2)[C@@H](OC(=O)NCc2ccco2)Cn2c(=O)n(CCCCCC)c(=O)n21)S(=O)(=O)c1ccc(C)cc1` gave CF NFkB inh 28, TWEAK Fn14 block -21, TROY NFkB inh -5, KKLEB cytotox 7, HIF-2a inh -1 and Peg3 prom inh-1 -10.
CCOc1ccc2nc(NC(=O)CSc3nnc(-c4ccncc4)n3CC3CCCO3)sc2c1 (stereo unspecified) was read as CF NFkB inh -2, TWEAK Fn14 block -2, TROY NFkB inh -69, KKLEB cytotox -16, HIF-2a inh -118 and Peg3 prom inh-1 -171.
Screening CCCn1c(=N)n(CC(=O)c2ccc(Cl)cc2)c2ccccc21 returned CF NFkB inh -11, TWEAK Fn14 block -10, TROY NFkB inh -12, KKLEB cytotox -6, HIF-2a inh 7, Peg3 prom inh-1 66* and Peg3 prom inh-2 60*.
CN1CCN(NC(=O)Nc2ccc([N+](=O)[O-])cc2)CC1 was read as CF NFkB inh 22, TWEAK Fn14 block -7, TROY NFkB inh -2, KKLEB cytotox 0, HIF-2a inh 23 and Peg3 prom inh-1 16.
For C/C(N)=C(/C#N)C(=O)CSc1nnc(-c2ccc3c(c2)OCO3)o1 the results were CF NFkB inh -6, TWEAK Fn14 block 83*, TROY NFkB inh 45, KKLEB cytotox 0, HIF-2a inh -103 and Peg3 prom inh-1 -53.
Screening CCOc1ccc(NC(=O)CN2CCCC2c2cccs2)cc1S(=O)(=O)N1CCCC1 (stereo unspecified) returned CF NFkB inh -6, TWEAK Fn14 block 27, TROY NFkB inh -23, KKLEB cytotox 14, HIF-2a inh 4 and Peg3 prom inh-1 10.
O=C(NCCCCC(NC(=O)c1ccc([N+](=O)[O-])cc1)C(=O)O)c1ccc([N+](=O)[O-])cc1 (stereo unspecified) was read as CF NFkB inh 3, TWEAK Fn14 block -6, TROY NFkB inh 6, KKLEB cytotox 0, HIF-2a inh 21 and Peg3 prom inh-1 7.
Screening Cc1ccc(C(=O)N2CCN(S(=O)(=O)c3ccccc3[N+](=O)[O-])C2)cc1 returned CF NFkB inh -3, TWEAK Fn14 block -5, TROY NFkB inh -28, KKLEB cytotox 2, HIF-2a inh -96 and Peg3 prom inh-1 -28.
For Cc1csc2nc(COC(=O)c3ccc(Cl)c([N+](=O)[O-])c3)cc(=O)n12 the results were CF NFkB inh 26, TWEAK Fn14 block -49, TROY NFkB inh 12, KKLEB cytotox -11, HIF-2a inh 5, Peg3 prom inh-1 59* and Peg3 prom inh-2 -1.
For O=C(Sc1cccc2cccnc12)c1ccccc1Br the results were CF NFkB inh 34, TWEAK Fn14 block 101*, TROY NFkB inh -19, KKLEB cytotox 13, HIF-2a inh 14, Peg3 prom inh-1 59* and Peg3 prom inh-2 47*.
For CC(=O)c1ccc(Nc2nc(C(N)Cc3ccc(Cl)cc3)cs2)cc1 (stereo unspecified) the results were CF NFkB inh -19, TWEAK Fn14 block -54, TROY NFkB inh 2, KKLEB cytotox -17, HIF-2a inh 1, Peg3 prom inh-1 56* and Peg3 prom inh-2 72*.
O=C(CCCN1C(=O)/C(=C/c2cccs2)SC1=S)Nc1cccc(C(=O)O)c1 was read as CF NFkB inh 9, TWEAK Fn14 block 24, TROY NFkB inh -13, KKLEB cytotox 8, HIF-2a inh 8 and Peg3 prom inh-1 9.
`COc1ccc2sc(-c3ccccc3OC)c(-c3ccc(OCCN4CCOCC4)cc3)c2c1` gave CF NFkB inh 38, TWEAK Fn14 block -2, TROY NFkB inh 9, KKLEB cytotox -27, HIF-2a inh 12 and Peg3 prom inh-1 23.
C=CCn1nc([N+](=O)[O-])nc1Sc1cccc2cccnc12 was read as CF NFkB inh -6, TWEAK Fn14 block 1, TROY NFkB inh 11, KKLEB cytotox 7, HIF-2a inh -9, Peg3 prom inh-1 54* and Peg3 prom inh-2 26.

Screening data deposited in PubChem BioAssay by Sanford-Burnham Center for Chemical Genomics.
